Compounds without any hit were thinned out: in the full panel of roughly 83,000, 20% have a hit.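 Interpretation: 100, growth as untreated; towards 0, rising growth inhibition; 0, no net growth; 0 to -100, cell death. Compounds scoring below 10 were considered active.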 Values without a mark were called inactive. Active and inactive are the calls of the source.
Experiments:
Assay in all cases: NCI-60 one-dose screen, 48 h (100 = growth as untreated, 0 = no growth, -100 = all killed)
Conditions in all cases: 10 µM unless noted
SK-MEL-2 melanoma = tested on: SK-MEL-2 melanoma
EKVX NSCLC = tested on: EKVX NSCLC
SN12C renal = tested on: SN12C renal
UO-31 renal = tested on: UO-31 renal
TK-10 renal = tested on: TK-10 renal
ACHN renal = tested on: ACHN renal
CAKI-1 renal = tested on: CAKI-1 renal
A498 renal = tested on: A498 renal
CCRF-CEM leukemia = tested on: CCRF-CEM leukemia
MOLT-4 leukemia = tested on: MOLT-4 leukemia
RPMI-8226 leukemia = tested on: RPMI-8226 leukemia
OVCAR-8 ovarian = tested on: OVCAR-8 ovarian
OVCAR-5 ovarian = tested on: OVCAR-5 ovarian
OVCAR-4 ovarian = tested on: OVCAR-4 ovarian
SK-OV-3 ovarian = tested on: SK-OV-3 ovarian
IGROV1 ovarian = tested on: IGROV1 ovarian
OVCAR-3 ovarian = tested on: OVCAR-3 ovarian
HS 578T breast = tested on: HS 578T breast
NCI/ADR-RES ovarian = tested on: NCI/ADR-RES ovarian
SR leukemia = tested on: SR leukemia

SMILES | growth (SK-MEL-2 melanoma) | growth (EKVX NSCLC) | growth (SN12C renal) | growth (UO-31 renal) | growth (TK-10 renal) | growth (ACHN renal) | growth (CAKI-1 renal) | growth (A498 renal) | growth (CCRF-CEM leukemia) | growth (MOLT-4 leukemia) | growth (RPMI-8226 leukemia) | growth (OVCAR-8 ovarian) | growth (OVCAR-5 ovarian) | growth (OVCAR-4 ovarian) | growth (SK-OV-3 ovarian) | growth (IGROV1 ovarian) | growth (OVCAR-3 ovarian) | growth (HS 578T breast) | growth (NCI/ADR-RES ovarian) | growth (SR leukemia)
CCNC(=O)Oc1ccc(/C(=C(/CC)Cc2ccccc2)c2ccc(OCCN3CCCC3)cc2)cc1 | 108% | 88.3% | 92.7% | 83.5% | 91.2% | 95.1% | 96.8% | 89.3% | 87.2% | 75.9% | 77.7% | 94.1% | 94.6% | 93.3% | 88.5% | 91.5% | 96.9% | 93.5% | 97.9% | 
Cc1nc2c(=O)nc3s/c(=C\c4ccco4)c(=O)n3c2nc1C | 109% | 91.8% | 97.8% | 73.1% | 92.9% | 99.2% | 88.4% | 50.9% | 108% | 106% | 116% | 96.1% | 101% | 101% | 102% | 93.4% | 105% | -95.1% (active) | 93.5% | 
O=C1Nc2ccccc2/C1=C\c1c[nH]c2ccc(Br)cc12 | 66.8% | 79.5% | 84.9% | 46% | 75.3% | 53.6% | 55% | 108% | 66.1% | 62.1% | 73.9% |  | 80.4% | 54.7% | 66.5% | 61.5% | 72.5% | 82.7% | 57.7% | 72.4%
COc1cccc(CNc2c3ccccc3nc3ccccc23)c1 | 67.9% | 51.8% | 37.9% | 27% | 51.7% | 19.1% | 35.7% | 3.65% (active) | 30.2% | 6.41% (active) | 16.7% | 31.9% | 45.9% | 43.6% | 54.7% | 28.3% | 54.8% | 55.6% |  | 
Clc1ccc(-c2cc(-c3ccccc3)nc(NCCNc3ccnc4cc(Cl)ccc34)n2)cc1 | 78.8% | 88.4% | -48% (active) | 36.4% | 106% | 10.1% | 5.52% (active) | 53.3% | -2.14% (active) | -1.52% (active) | -25.3% (active) |  | 48.9% | -69.4% (active) | 100% | -61.3% (active) | -90.6% (active) | -17.5% (active) | -63.4% (active) | 29.2%
O=S(=O)(NCCCNc1nccc(-c2c(-c3cccc(F)c3)nc3occn23)n1)c1ccc(F)cc1 | 55.5% | 54.3% | 51.2% | 31.4% | 56.7% | 46% | 37.1% | 45.7% | 31.9% | 8.3% (active) | 37.3% |  | 89.9% | 37% | 54.5% | 24.5% | 55.3% | 59% | 42.4% | 53.8%
O=C1Nc2ccccc2/C1=C/c1cccn1C(=O)c1ccc(Cl)s1 | 86.7% | 22.6% | 86.2% | 65.1% | 50.6% | 47.7% | 64% | 67.4% | 26.6% | 30.3% | 52.5% |  | 66.5% | 15.3% | 72% | 38.6% | 38.8% |  | 74.3% | 27.8%
COc1ccc2c(c1)CCc1[nH]nc(-c3cc(OC)c(OC)c(OC)c3)c1-2 | 31.1% | 33.7% | 31.9% | 13.8% | 50.1% | 25.4% | 26% | -9.65% (active) | 0.932% (active) | 9.32% (active) | 22.3% | 7.98% (active) | 56% | 45.3% | -7.59% (active) | 25.5% | 1.01% (active) | 23% | 0.961% (active) | 
COc1ccc(CNc2c3ccccc3nc3ccccc23)c(OC)c1 | 94% | 51.1% | 31% | 28% | 54.4% | 25.8% | 36.2% | -11.5% (active) | 55.4% | 18.5% | 34.9% | 37.8% | 50.3% | 39.7% | 63.3% | 22.4% | 69.2% | 68.9% | 35.6% | 
COc1ccc2[nH]cc(-c3nc(-c4c[nH]c5c(Cl)nccc45)cs3)c2c1 | 59.3% | 62.8% | 56.5% | 32.4% | 49.6% | 16.1% | 61.6% | -15.3% (active) | 24.7% | 41.1% | 43.5% |  | 99.9% | 68.6% | 46.9% | 54.7% | 75.9% | 38.7% | 20.7% | 18.1%
COc1ccc(-c2ccc(-c3ccc(C(=N)N)nc3)s2)cc1Cl | 102% | 56.4% | -81.7% (active) | -94.8% (active) | 94.5% | -96.2% (active) | -90.2% (active) | 88.2% | -49% (active) | -49.3% (active) | -45.4% (active) | -28.5% (active) | -37.6% (active) | -79.5% (active) | 97.1% | -87.8% (active) | -90.6% (active) | -48.3% (active) | 37.7% | 
N#Cc1cccc(C2C3=C(COC3=O)N(CCO)c3cc4c(cc32)CCC4)c1 (configuration not stated) | 24.5% | 41.4% | 34.3% | 39% | 54.2% | 26% | 34.7% | -6.54% (active) | 7.42% (active) | 13.5% | 19.3% |  | 43.5% | 56.4% | 32.1% | 22.5% | -10.5% (active) | 28.2% | 2.04% (active) | 14.8%
COc1ccc(/C=C/C(=O)c2cc3c(N)c(C(=O)Nc4cccc(Cl)c4C)sc3nc2C)cc1 | 51.6% | 44.5% | 4.97% (active) | 22.9% | 28.7% | 17.7% | 13.2% | 4.47% (active) | 10.9% | 19% | -11.8% (active) |  | 27.6% | 37% | 23.8% | 21.9% | 8.05% (active) | 6.35% (active) | -25.5% (active) | 16.2%
CCS/C(Nc1ccccc1)=C(\C#N)C(=O)Nc1ccc(OC)cc1 | -0.335% (active) | 52.4% | 37.8% | 50% | 47.7% | 51.9% | 40.4% | 22.7% | 8.29% (active) | 10.1% | 25.2% | 31.2% | 63.1% | 66.7% | 22.4% | 55.7% | -12.1% (active) | 27.4% | -0.669% (active) | 
Cc1ccc(C(=O)c2ccc(CC(=O)NN3C(=O)c4ccccc4C3=O)n2C)cc1 | 102% | 100% | 92.8% | 75.7% | 111% | 96.3% | 87.4% | 104% | 110% | 100% | 100% | 98.9% | 93.7% | 101% | 109% | 98.6% | 107% | 104% | 99.1% | 
CCc1ccc(CCC(=O)Nc2ncc(Cc3cc(Cl)ccc3Cl)s2)o1 | 45.5% | 42.9% | 31.9% | 33.4% | 51% | 33.9% | 23.9% | -0.625% (active) | 10.4% | 14.7% | 12.3% |  | 24.5% | 50.3% | 34% | 23.5% | -2.36% (active) | 7.65% (active) | -3.44% (active) | 15.3%

Source: PubChem BioAssay (NCI)
